# Several values for one entry are separate records, joined by “and”; a condition that tells them apart may be missing. Identical values can stand only once. Results filed as inconclusive are left out. Entries that show only a call come without a potency. Where a structure was tested more than once in an assay, its records may differ in their call. Activity calls are given as the source filed them. Unless noted, calls come from the whole dose curve; as a rule, active = well fitted curve in the direction sought with a large enough effect in the repeat runs; inconclusive = weak or mixed curves; inactive = no such curve, though single readings can be large; an effect the other way counts as inactive or inconclusive.
# Experiments:
# [1] = biological target: Peroxisome proliferator-activated receptor delta (Homo sapiens) (UniProt Q03181); test: qHTS assay to identify small molecule agonists of the peroxisome proliferator-activated receptor delta (PPARd) signaling pathway (AID 743212; calls by dose curve;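 note: HEK293H cells with PPARd UAS beta-lactamase reporter GeneBLAzer system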)
# Summary of the method: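 Steps: seed PPARd-bla HEK293H cells; incubate 5 h, 37 C, 5% CO2; add compounds in DMSO; incubate, 37 C; add LiveBLAzer B/G FRET substrate; hold 2 h at room temperature; measure fluorescence.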
# [2] = qHTS assay to identify small molecule antagonists of the peroxisome proliferator-activated receptor delta (PPARd) signaling pathway - cell viability counter screen (AID 743213); note: nearly all actives have a fitted effect of over 50% in size; note: potency is the fitted concentration of half-maximal effect
# Summary of the method: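 Viability counter-screen, qHTS format: PPARd-bla HEK293H, L165041 300 nM final, 17 h compound exposure at 37 C, CellTiter-Glo luminescence after 30 min RT.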
# [3] = biological target: Peroxisome proliferator-activated receptor delta (Homo sapiens) (UniProt Q03181); test: qHTS assay to identify small molecule antagonists of the peroxisome proliferator-activated receptor delta (PPARd) signaling pathway (AID 743215; active = well fitted inhibition curve with a large enough effect in the signal ratio in the repeat runs, not every such curve was filed as active; the % refers to the signal ratio;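 note: cells stimulated with agonist L165041 at 300 nM final during compound exposure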; note: potency is the fitted concentration of half-maximal effect)
# Summary of the method: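 Fluorescence from cleaved LiveBLAzer B/G FRET substrate (2 h, room temperature) reports PPARd-driven beta-lactamase in HEK293H UAS-bla cells. Cells had been treated 17 h at 37 C with compound plus 300 nM final L165041.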
# [4] = qHTS assay to identify small molecule antagonists of the farnesoid-X-receptor (FXR) signaling pathway - cell viability counter screen (AID 743221; active = well fitted cell-killing curve with a large enough effect in the repeat runs, not every such curve was filed as active; note: nearly all actives have a fitted effect of over 50% in size; note: potency is the fitted concentration of half-maximal effect)
# Summary of the method: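 In GeneBLAzer FXR-UAS-bla HEK 293T cells stimulated with 50 uM chenodeoxycholic acid (final), compounds acted for 16 h at 37 C. Viability was assessed afterwards by CellTiter-Glo luminescence.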
# [5] = qHTS assay to identify small molecule agonists of the vitamin D receptor (VDR) signaling pathway - cell viability counter screen (AID 743224); note: nearly all actives have a fitted effect of over 50% in size; note: potency is the fitted concentration of half-maximal effect
# Summary of the method: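 In parallel with the bla FRET readout, cytotoxicity toward VDR-bla cells after 16 h compound exposure was assessed by CellTiter-Glo, with luminescence recorded after a 30 min room-temperature incubation.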
# [6] = qHTS assay to identify small molecule antagonists of the vitamin D receptor (VDR) signaling pathway - cell viability counter screen (AID 743225); note: nearly all actives have a fitted effect of over 50% in size; note: potency is the fitted concentration of half-maximal effect
# Summary of the method: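 Luminescent cell viability (CellTiter-Glo) in VDR-bla HEK 293T cells after 16 h compound exposure at 37C in the presence of 3 nM final 1-alpha,25-dihydroxy vitamin D3.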
# [7] = qHTS assay to identify small molecule agonists of the NFkB signaling pathway - cell viability counter screen (AID 1159515; calls by dose curve; note: nearly all actives have a fitted effect of over 55% in size; note: potency is the fitted concentration of half-maximal effect)
# Summary of the method: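 Plate 2,000 NFkB-bla ME-180 cells/well; incubate overnight. Add compounds, 5 hr at 37 C. Add FRET substrate, 1.5 hr RT. Add CellTiter-Glo, 30 min RT; read luminescence.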
# [8] = qHTS assay to identify small molecule antagonists of the retinoid-related orphan receptor gamma (ROR-gamma) signaling pathway - cell viability counter screen (AID 1159520); note: nearly all actives have a fitted effect of over 50% in size; note: potency is the fitted concentration of half-maximal effect
# Summary of the method: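 Cytotoxicity was read from cellular ATP (CellTiter-Glo luminescence) after 16 hr at 37 C with 1 uM doxycycline induction. The inducer was added 2 hr after compound transfer to Tet-on ROR gamma CHO cells.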
# [9] = biological target: Bile acid receptor (Homo sapiens) (UniProt Q96RI1); test: qHTS assay to identify small molecule agonists of the farnesoid-X-receptor (FXR) signaling pathway (AID 743220; active = well fitted activation curve with a large enough effect in the signal ratio in the repeat runs, not every such curve was filed as active; the % refers to the signal ratio)
# Summary of the method: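 FXR-UAS-bla HEK 293T cells carrying a UAS-driven beta-lactamase reporter were plated for 5 h at 37C/5% CO2, then exposed to DMSO-dissolved Tox21 10K compounds for 16 h at 37C. A LiveBLAzer B/G FRET substrate was loaded for 2 h at room temperature before fluorescence reading.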
# [10] = biological target: Vitamin D3 receptor (Homo sapiens) (UniProt P11473); test: qHTS assay to identify small molecule agonists of the vitamin D receptor (VDR) signaling pathway (AID 743222; calls by dose curve)
# Summary of the method: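 Following 4 h attachment at 37C, VDR-bla cells (2,000 per well) received DMSO-dissolved compounds or controls. After 16 h incubation, LiveBLAzer B/G FRET substrate was added and fluorescence read 2 h later at room temperature.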
# [11] = biological target: Nuclear receptor ROR-gamma (Homo sapiens) (UniProt P51449); test: qHTS assay to identify small molecule antagonists of the retinoid-related orphan receptor gamma (ROR-gamma) signaling pathway (AID 1159521; note: nearly all actives have a fitted effect of over 50% in size; note: potency is the fitted concentration of half-maximal effect)
# Summary of the method: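 CHO cells expressing RORγ under a TET-on promoter, luciferase under RORE control. Dox 1 uM final, 16 h; compounds added 2 h prior. Luminescence decrease measured.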
# [12] = qHTS assay to identify small molecule agonists of the AP-1 signaling pathway - cell viability counter screen (AID 1159525; calls by dose curve; note: nearly all actives have a fitted effect of over 55% in size; note: potency is the fitted concentration of half-maximal effect)
# Summary of the method: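 Intracellular ATP by Cell Titer Glo luminescence (30 min, RT) in the same ME-180 AP-1-bla wells after the 5 h compound exposure at 37 °C. Normalised to tetra n-octyl ammonium bromide and DMSO controls.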
# [13] = qHTS assay to identify small molecule agonists of the RXR signaling pathway - cell viability counter screen (AID 1159529); note: nearly all actives have a fitted effect of over 50% in size; note: potency is the fitted concentration of half-maximal effect
# Summary of the method: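 Same-well viability check after the LiveBLAzer FRET read: CellTiter-Glo added, luminescence measured after 30 min at room temperature. Reporter HEK 293T cells had been treated with compounds for 16 hr following a 5 hr preincubation.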
# [14] = qHTS assay to identify small molecule agonists of the AP-1 signaling pathway (AID 1159526; calls by dose curve)
# [15] = qHTS assay to identify small molecule agonists of the farnesoid-X-receptor (FXR) signaling pathway - cell viability counter screen (AID 743218); note: nearly all actives have a fitted effect of over 45% in size; note: potency is the fitted concentration of half-maximal effect
# Summary of the method: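 Readout: CellTiter-Glo luminescence, 30 min RT, multiplexed after the FXR-bla FRET reading. HEK 293T FXR-UAS-bla cells received compound 5 h post-plating and were incubated 16 h at 37 C.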
# [16] = biological target: Vitamin D3 receptor (Homo sapiens) (UniProt P11473); test: qHTS assay to identify small molecule antagonists of the vitamin D receptor (VDR) signaling pathway (AID 743223; active = well fitted inhibition curve with a large enough effect in the signal ratio in the repeat runs, not every such curve was filed as active; the % refers to the signal ratio)
# Summary of the method: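 Agonist 1alpha,25-dihydroxyvitamin D3 (3 nM in well) was added with each compound to VDR-bla cells preincubated 4 h. Cells stood 16 h at 37C, then FRET substrate 2 h at room temperature; fluorescence intensity recorded.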
# [17] = biological target: Retinoic acid receptor RXR-alpha (Homo sapiens) (UniProt P19793); test: qHTS assay to identify small molecule agonists of the RXR signaling pathway (AID 1159527; calls by dose curve; note: nearly all actives have a fitted effect of over 35% in size)
# Summary of the method: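 Beta-lactamase reporter assay, agonist format. Engineered HEK 293T line, charcoal-stripped FBS at 2%, overnight (16 hr) exposure, fluorescence at 460 and 530 nm after 405 nm excitation.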
# [18] = biological target: Bile acid receptor (Homo sapiens) (UniProt Q96RI1); test: qHTS assay to identify small molecule antagonists of the farnesoid-X-receptor (FXR) signaling pathway (AID 743217; active = well fitted inhibition curve with a large enough effect in the signal ratio in the repeat runs, not every such curve was filed as active; the % refers to the signal ratio)
# Summary of the method: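 FRET fluorescence after 2 h room-temperature LiveBLAzer loading gives the readout. Prior step: FXR-bla HEK 293T cells, seeded and incubated 5 h, received test compounds plus 50 uM final CDCA for 16 h at 37 °C.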
# Retinoic acid receptor RXR-alpha (Homo sapiens), sequence (P19793 whole entry, looked up): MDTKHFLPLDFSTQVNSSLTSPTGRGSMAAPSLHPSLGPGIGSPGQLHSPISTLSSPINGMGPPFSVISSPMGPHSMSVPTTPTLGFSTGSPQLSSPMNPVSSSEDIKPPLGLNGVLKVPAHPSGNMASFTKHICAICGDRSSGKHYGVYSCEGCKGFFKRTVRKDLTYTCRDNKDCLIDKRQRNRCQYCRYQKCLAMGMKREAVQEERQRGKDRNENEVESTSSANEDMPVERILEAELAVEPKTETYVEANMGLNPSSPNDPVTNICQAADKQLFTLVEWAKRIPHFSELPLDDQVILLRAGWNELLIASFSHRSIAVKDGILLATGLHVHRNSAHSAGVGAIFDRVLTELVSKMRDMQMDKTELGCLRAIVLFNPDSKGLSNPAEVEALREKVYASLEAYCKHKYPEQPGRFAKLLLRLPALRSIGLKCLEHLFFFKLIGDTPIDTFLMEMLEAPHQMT
# Vitamin D3 receptor (Homo sapiens), sequence (P11473 whole entry, looked up): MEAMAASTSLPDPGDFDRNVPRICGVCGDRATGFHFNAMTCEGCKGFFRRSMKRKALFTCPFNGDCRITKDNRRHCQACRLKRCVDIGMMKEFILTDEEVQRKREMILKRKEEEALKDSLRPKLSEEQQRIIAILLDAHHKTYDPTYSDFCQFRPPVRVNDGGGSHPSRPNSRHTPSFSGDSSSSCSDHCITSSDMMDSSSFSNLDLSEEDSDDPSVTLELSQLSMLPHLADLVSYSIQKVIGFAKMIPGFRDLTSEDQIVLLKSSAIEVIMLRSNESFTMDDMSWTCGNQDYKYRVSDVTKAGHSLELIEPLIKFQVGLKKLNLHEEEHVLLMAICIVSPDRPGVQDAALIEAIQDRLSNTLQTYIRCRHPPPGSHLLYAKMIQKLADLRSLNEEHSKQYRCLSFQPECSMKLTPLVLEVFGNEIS
# Bile acid receptor (Homo sapiens), sequence (Q96RI1 whole entry, looked up): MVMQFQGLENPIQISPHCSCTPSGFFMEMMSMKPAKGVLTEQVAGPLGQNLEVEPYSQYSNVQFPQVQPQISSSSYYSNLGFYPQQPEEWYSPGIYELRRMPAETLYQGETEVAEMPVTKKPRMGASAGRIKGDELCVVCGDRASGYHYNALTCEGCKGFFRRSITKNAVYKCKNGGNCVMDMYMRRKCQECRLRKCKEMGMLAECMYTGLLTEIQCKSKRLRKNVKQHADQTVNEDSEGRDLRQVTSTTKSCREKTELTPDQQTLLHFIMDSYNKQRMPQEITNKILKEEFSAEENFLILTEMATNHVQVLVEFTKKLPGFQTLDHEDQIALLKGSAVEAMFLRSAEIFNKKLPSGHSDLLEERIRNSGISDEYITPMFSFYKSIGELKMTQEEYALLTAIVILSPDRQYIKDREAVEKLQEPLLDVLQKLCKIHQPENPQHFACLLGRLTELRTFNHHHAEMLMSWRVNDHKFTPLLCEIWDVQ
# Peroxisome proliferator-activated receptor delta (Homo sapiens), sequence (Q03181 whole entry, looked up): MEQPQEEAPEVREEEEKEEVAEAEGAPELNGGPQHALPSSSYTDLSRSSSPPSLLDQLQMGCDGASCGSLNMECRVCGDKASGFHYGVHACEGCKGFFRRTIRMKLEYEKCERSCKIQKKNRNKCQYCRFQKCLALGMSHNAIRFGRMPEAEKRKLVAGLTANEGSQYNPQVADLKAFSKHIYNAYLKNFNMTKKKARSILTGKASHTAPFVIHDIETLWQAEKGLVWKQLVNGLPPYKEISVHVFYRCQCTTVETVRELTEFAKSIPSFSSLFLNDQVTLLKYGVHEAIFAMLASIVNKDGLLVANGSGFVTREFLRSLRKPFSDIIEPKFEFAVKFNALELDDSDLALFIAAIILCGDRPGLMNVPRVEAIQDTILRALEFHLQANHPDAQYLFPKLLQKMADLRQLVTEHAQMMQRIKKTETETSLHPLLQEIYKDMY
Compound,Potency [1],Potency [2],Potency [3],Potency [4],Potency [5],Potency [6],Potency [7],Potency [8],outcome [9],Potency [10],Potency [11],Potency [12],Potency [13],Potency [14],Potency [15],Potency [16],outcome [17],Potency [18]
CCN(CC)c1c([N+](=O)[O-])cc(C(F)(F)F)c(N)c1[N+](=O)[O-],inactive,inactive,inactive,inactive,inactive,inactive,inactive,inactive,–,–,–,–,–,–,–,–,–,–
CCc1nn(C)c(C(=O)NCc2ccc(C(C)(C)C)cc2)c1Cl,inactive,43.6 µM (active),–,–,27.5 µM (active),38.9 µM (active),54.9 µM (active),21.7 µM (active),inactive,inactive,0.545 µM (active),54.9 µM (active),43.6 µM (active),–,–,–,–,–
CCCSP(=O)(OCC)SCCC,–,–,–,–,inactive,–,inactive,inactive,inactive,–,inactive,inactive,inactive,inactive,–,–,–,–
CC[C@H](C)[C@H]1O[C@]2(C=C[C@@H]1C)C[C@@H]1C[C@@H](C/C=C(\C)[C@@H](O[C@H]3C[C@H](OC)[C@@H](O[C@H]4C[C@H](OC)[C@@H](O)[C@H](C)O4)[C@H](C)O3)[C@@H](C)/C=C/C=C3\CO[C@@H]4[C@H](O)C(C)=C[C@@H](C(=O)O1)[C@]34O)O2,–,9.15 µM (active),–,12.9 µM (active),7.27 µM (active),11.5 µM (active),28.9 µM (active),25.6 µM (active),–,–,–,23 µM (active),16.3 µM (active),–,12.9 µM (active),–,–,–
Oc1ccc(C(=C(Cl)Cl)c2ccc(O)cc2)cc1,–,–,19.5 µM (active),inactive,48.9 µM (active),–,inactive,inactive,inactive,–,–,inactive,–,inactive,–,–,–,–
Clc1ccc(C(c2ccc(Cl)cc2)C(Cl)(Cl)Cl)cc1,inactive,inactive,inactive,inactive,–,inactive,55.3 µM (active),61.6 µM (active) and inactive,inactive,–,–,34.9 µM (active) and 38.9 µM (active),22 µM (active) and 30.9 µM (active) and 23.9 µM (active),–,inactive,inactive,–,–
CCN(CC)C(=S)[S-].CCN(CC)C(=S)[S-].[Zn+2],–,0.433 µM (active),–,6.86 µM (active),0.217 µM (active),3.06 µM (active),12.2 µM (active),5.4 µM (active),–,–,0.856 µM (active),12.2 µM (active),1.72 µM (active),–,–,–,–,–
C[C@H]1CC[C@@H]2[C@@H](C)[C@H]3[C@H](C[C@H]4[C@@H]5CC=C6CC(O[C@@H]7O[C@H](CO)[C@H](O)[C@H](O[C@@H]8O[C@H](CO)[C@@H](O)[C@H](O)[C@H]8O)[C@H]7O[C@H]7O[C@@H](C)[C@H](O)[C@@H](O)[C@H]7O)CC[C@]6(C)[C@H]5CC[C@]34C)N2C1 (some centres undefined),inactive,25.3 µM (active),inactive,14.3 µM (active),inactive,inactive,56.7 µM (active),28.2 µM (active),–,inactive,inactive,20.1 µM (active),14.3 µM (active),–,8.02 µM (active),–,–,–
N#CC(Cl)Cl,–,inactive,–,inactive,inactive,inactive,inactive,inactive,–,inactive,inactive,inactive,inactive,inactive,–,–,inactive,–
CCCCN(CCCC)C(=S)[S-].CCCCN(CCCC)C(=S)[S-].[Zn+2],–,12.3 µM (active),–,13.8 µM (active),–,11 µM (active),inactive,inactive,–,–,–,–,4.36 µM (active),–,8.7 µM (active),–,–,–
CC(C)C1CCC(Cc2ccc(Cl)cc2)C1(O)Cn1cncn1 (centres undefined),–,–,–,–,–,48.5 µM (active),54.4 µM (active),60.5 µM (active),inactive,–,30.3 µM (active),48.5 µM (active),54.4 µM (active),–,–,–,–,–
CC1(c2ccc(Oc3ccccc3)cc2)OC(=O)N(Nc2ccccc2)C1=O (centres undefined),–,43.9 µM (active),24.7 µM (active),–,–,39.1 µM (active),inactive,54.8 µM (active),inactive,–,6.15 µM (active),inactive,–,–,–,–,–,–
Cc1c(Cl)c(=O)oc2cc(OP(=O)(OCCCl)OCCCl)ccc12,–,inactive,–,inactive,inactive,inactive,inactive,inactive,–,–,inactive,inactive,inactive,inactive,inactive,–,inactive,–
C[C@H]1O[C@@H](O[C@H]2[C@@H](O)C[C@H](O[C@H]3[C@@H](O)C[C@H](O[C@H]4CC[C@@]5(C)[C@H](CC[C@@H]6[C@@H]5CC[C@]5(C)[C@@H](C7=CC(=O)OC7)CC[C@]65O)C4)O[C@@H]3C)O[C@@H]2C)C[C@H](O)[C@@H]1O,–,19.6 nM (active) and 84.1 nM (active),–,0.0139 µM (active),15.6 nM (active) and 106 nM (active),8.8 nM (active) and 84.9 nM (active),0.124 µM (active),inactive,inactive,–,5.48 µM (active) and 16.8 µM (active),–,0.0621 µM (active),–,0.0311 µM (active),–,–,–
COC12CC[C@@]3(C[C@@H]1C(C)(O)C(C)(C)C)[C@H]1Cc4ccc(O)c5c4[C@@]3(CCN1CC1CC1)[C@H]2O5 (some centres undefined),–,–,–,–,–,inactive,54.6 µM (active),60.7 µM (active),inactive,–,54.1 µM (active),54.6 µM (active),21.7 µM (active),–,–,–,–,–
CC(C)CC(C)Nc1ccc(Nc2ccccc2)cc1 (centres undefined),–,38.3 µM (active),–,–,–,48.2 µM (active),54 µM (active),67.4 µM (active),–,–,47.7 µM (active),–,54 µM (active),–,–,–,–,–
Fc1cccc(Cl)c1CCl,inactive,inactive,inactive,inactive,inactive,–,inactive,inactive,inactive,–,inactive,–,–,inactive,–,–,inactive,inactive

# Reference: PubChem BioAssay (Tox21)
